Test results as given in the supplement of paper PMC6555819.

How the values were obtained:
Assay in all cases: PBM binding z-score (relative to random genomic background probes); higher = stronger binding; sequences stand for … in GC…GCGATTGACAGCGTAGAATGAAGG
[1] = system: FXR:RXRa (NR concentration 270 nM, RXRa partner concentration 90 nM)
Outline: (§1)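 Each nuclear receptor dimer, without ligand, was incubated for 1 h on custom Agilent 4×180K protein-binding microarrays. Binding was detected with antibodies against each partner (one per run), and scanned fluorescence was regression-normalized. The binding z-scores are referenced to random human genomic background probes.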

[2] = system: LXRa:RXRa (NR concentration 270 nM, RXRa partner concentration 90 nM)
Outline: as §1

[3] = system: LXRa homodimer (NR concentration 270 nM)
Outline: as §1

[4] = system: LXRb:RXRa (NR concentration 270 nM, RXRa partner concentration 90 nM)
Outline: as §1

[5] = system: PPARa:RXRa (NR concentration 270 nM, RXRa partner concentration 90 nM)
Outline: as §1

[6] = system: PPARg:RXRa (NR concentration 180 nM, RXRa partner concentration 90 nM)
Outline: as §1

[7] = system: PPARg:RXRa 270nM:90nM, anti-RXR (NR concentration 270 nM, RXRa partner concentration 90 nM)
Outline: as §1

[8] = system: PPARg:RXRa 30nM:10nM, anti-RXR (NR concentration 30 nM, RXRa partner concentration 10 nM)
Outline: as §1

[9] = system: PPARg:RXRa 90nM:30nM, anti-RXR (NR concentration 90 nM, RXRa partner concentration 30 nM)
Outline: as §1

[10] = system: PPARg:RXRa DBDmut IVT, anti-RXR (DBD mutation: RXRa K156A/R161A, NR concentration 270 nM, RXRa partner concentration 90 nM)
Outline: as §1

[11] = system: PPARg:RXRa IVT, anti-PPARg (NR concentration 270 nM, RXRa partner concentration 90 nM)
Outline: as §1

[12] = system: PPARg homodimer (NR concentration 180 nM)
Outline: as §1

[13] = system: PXR:RXRa (NR concentration 270 nM, RXRa partner concentration 90 nM)
Outline: as §1

[14] = system: PXR homodimer (NR concentration 270 nM)
Outline: as §1

[15] = system: RARa:RXR (NR concentration 270 nM, RXRa partner concentration 90 nM)
Outline: as §1

[16] = system: RARa homodimer (NR concentration 270 nM)
Outline: as §1

[17] = system: RARb:RXRa (NR concentration 270 nM, RXRa partner concentration 90 nM)
Outline: as §1

Sequence	PBM binding z-score [1]	PBM binding z-score [2]	PBM binding z-score [3]	PBM binding z-score [4]	PBM binding z-score [5]	PBM binding z-score [6]	PBM binding z-score [7]	PBM binding z-score [8]	PBM binding z-score [9]	PBM binding z-score [10]	PBM binding z-score [11]	PBM binding z-score [12]	PBM binding z-score [13]	PBM binding z-score [14]	PBM binding z-score [15]	PBM binding z-score [16]	PBM binding z-score [17]
CCGAGTAGGTTACGTGGGGGCATTCAGTGCGAAT	2.27	7.98	1.53	6.74	3.6	1.87	3.65	0.89	2.73	4.47	4.6	0.555	5.23	6.32	2.42	0.183	2.09
CCGAGTAGGTTACGAGGGGACATTCAGTGCGAAT	1.08	5.68	0.00926	3.05	1.68	2.07	2.15	0.304	1.13	4.84	4.14	1.04	2.82	2.23	0.995	0.101	1.42
CCGAGTAGGCTACGAGGGGGCATTCAGTGCGAAT	0.473	3.15	0.222	3.4	1.72	0.0175	1.1	-0.389	0.48	2.33	1.4	0.546	2.05	3.02	1.31	-0.663	0.81
CTATGTAGGTTAAGGGGGTAATTCAGTTTGAAAG	1.45	2.81	0.813	4.23	4.84	7.58	6.9	5.33	6.78	7.52	7.27	2.67	2.99	1.83	2.31	1.28	2.32
CTATGTAGGTTAAGGGGGTCGTTCAGTTTGAAAG	2.32	2.72	0.932	5.37	5.33	7.56	7.03	4.96	6.85	7.46	7.3	2.23	3.86	6.99	3.39	1.49	2.37
TCGAGTAGGTTACGAGGGCATTCAGGGATGAAGA	0.963	1.16	-0.0456	0.518	2.58	3.58	3.11	1.61	2.6	3.87	4.89	0.36	1.43	0.25	1.69	-0.742	1.63
CTATGTAGGTTAAGGGGGTCATTCAGTTTGAAAG	5.62	5.08	3.54	6.24	6.31	9	7.99	6.08	8.01	7.67	7.74	3.66	6.09	11.4	5.93	1.81	3.73
CTTTGTAGGTTAAGGGGGTCATTCAGTTTGAAAG	5.24	5.35	3.53	6.5	6.06	7.86	7.59	5.64	7.23	7.24	7.18	3.76	5.9	12	5.32	2.04	3.67
CTATGTTGGTTAAGGGGGTCATTCAGTTTGAAAG	4.6	4.68	3.82	6.28	5.26	4.14	5.2	2.97	4.57	3.11	5.29	4.17	5.75	10.8	5.62	4.36	3.51
CTATGTAGGTTATGGGGGTCATTCAGTTTGAAAG	5.57	5.53	4.32	6.32	6.04	8.27	7.54	5.25	7.06	7.32	7.49	4.13	6.22	12.9	6.28	1.72	3.67
CTATGTAGGTTAAGGGGATCATTCAGTTTGAAAG	0.585	0.973	0.126	2	3.77	5.97	5.5	3.3	4.86	7.23	6.92	1.89	1.01	0.432	0.816	0.323	1.05
CTATGTAAGTTAAGGGGGTCATTCAGTTTGAAAG	4.5	4.34	2.4	6.24	5.31	3.92	5.21	2.84	4.55	3.56	5.22	3.28	5.6	10.3	5.28	2.58	3.35
CCGAGTAGGTTACGACGGGGCATTCAGTGCGAAT	-0.0135	5.81	-0.31	3.38	1.36	0.995	1.17	-0.329	0.19	3.85	3.21	0.811	1.68	0.127	1.17	-0.209	1.23
CTATGTAGGTTAAGGGGGTCATTCCGTTTGAAAG	4.77	5.26	3.1	6.22	6.1	8.1	7.77	5.98	7.6	7.72	7.69	3.57	5.52	4.83	5.89	1.49	3.33
CTATGTAGGCTAAGGGGGTCATTCAGTTTGAAAG	3.71	3.81	0.999	5.74	5.31	5.77	6.41	3.65	6.14	5.39	5.71	1.72	5.12	8.71	5.12	0.465	2.69
CTATGTAGGTTAAGCGGGTCATTCAGTTTGAAAG	2.56	2.59	0.655	2.56	4.84	5.97	5.57	2.6	4.53	7.52	7.09	2.08	3.8	8.04	3.31	0.415	2.16
CCGAGTAGGTTACGAGGGGGCATACAGTGCGAAT	2.06	6.92	1.29	6.04	3.52	2.73	3.69	1.1	2.54	4.86	4.23	2.45	4.27	2.55	3.03	1.01	2.15
TCGAGTAGGTTATGGGGGCATTCAGGGATGAAGA	1.82	2.24	0.602	4.74	3.71	4.86	4.86	2.99	4.23	3.92	5.17	1.07	2.72	1.87	2.72	0.33	2.13
TCGATTAGGTTACGGGGGCATTCAGGGATGAAGA	3.28	3.73	1.5	5.59	4.45	5.21	5.33	4.89	5.46	5.15	5.84	2.49	3.63	2.83	3.51	1.32	3.28
TCGAGTAGGTTTCGGGGGCATTCAGGGATGAAGA	2.38	2.27	0.973	4.48	2.96	1.4	2.99	2.29	2.8	2.63	3.84	1.79	2.62	2.07	2.22	0.713	1.67
CTATGTAGGTTAAGGGGGTCAGTCAGTTTGAAAG	3.26	3.55	1.38	5.26	5.54	8.01	7.42	5.06	7.09	7.45	7.33	3.02	4.52	6.85	4.15	0.767	3.2
CTACGTAGGTTAAGGGGGTCATTCAGTTTGAAAG	5.02	5.26	2.48	6.14	5.67	4.41	5.7	2.76	4.84	2.95	4.54	2.77	5.94	11.4	6.06	0.985	3.63
TCGAGTAGGTTACGGGGGCATTCCGGGATGAAGA	2.68	2.91	0.0862	4.94	4.29	5.89	5.67	2.85	4.91	4.92	5.8	1.57	3.08	1.1	3.14	0.0892	2.51
CCGAGTAGGTTACGAGGGTGCATTCAGTGCGAAT	0.536	5.55	-0.00974	2.43	1.8	1.46	1.92	0.234	1.13	4.66	3.87	0.357	4.47	4.3	0.897	-0.753	1.13
CCGAGTAGGTTACGAGGGGGCACTCAGTGCGAAT	2.63	6.57	0.708	5.48	3.35	2.36	3.18	1.09	2.12	4.86	4.51	1.46	4.32	3.02	2.87	0.931	2.04
CCAAGTAGGTTACGAGGGGGCATTCAGTGCGAAT	3.42	7.37	1.65	6.39	4.05	4.83	4.89	2.33	3.81	6.86	6.44	2.19	5.04	6.14	3.18	1.41	2.52
CTATTTAGGTTAAGGGGGTCATTCAGTTTGAAAG	4.85	4.88	2.76	6.33	5.72	7.22	7.14	4.74	6.89	6.86	6.59	5.85	5.9	12.3	5.84	2.72	3.71
CTATGTAGGATAAGGGGGTCATTCAGTTTGAAAG	4.36	4.48	2.61	5.97	5.61	5.71	5.95	3.41	5.43	4.4	5.24	3.61	5.75	11.1	5.73	2.91	3.27
